Test results reported in the supplement of paper PMC10981050.
Counter-ions that a name gives are not always drawn.

These compounds were tested on OCI-AML2 (assay: cell viability relative to vehicle control; higher = less cytotoxic). Conditions: 10 µM; SRSF2 genotype: wt/wt.
Outline: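 Mutant clones made by CRISPR editing and their isogenic wild-type counterparts, from four leukaemia lines, were exposed to a single 10 µM dose of each library compound for 48 h. The supernatant was then removed and CellTiter-Glo luminescence was read. Viability was reported as percent of the on-plate vehicle control.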

First: CC(C)NCC(O)COc1ccc(CCOCC2CC2)cc1 (centres undefined) [Betaxolol hydrochloride (Betoptic)]
Second: CCCC(=O)NCCc1csc(-c2ccc(Cl)cc2)n1 [Azoramide]
The cell viability of the first is higher: 99.6% for the first, 75.5% for the second.

First: c1ccc2[nH]c(-c3cscn3)nc2c1 [Thiabendazole]
Second: C[C@H](NC(=O)CCc1nc2ccccc2c(=O)[nH]1)c1ccccc1
The cell viability of the first is lower: 105% for the first, 121% for the second.

First: Cc1c[nH]c(C=C2C(=O)Nc3ccccc32)c1CCC(=O)O
Second: CCCn1/c(=N/C(=O)c2cccc(C(N)=O)c2)[nH]c2ccccc21 [Takinib]
The cell viability of the first is lower: 58.1% for the first, 84.3% for the second.

Going from `C=CC(=O)N1C[C@H](Nc2ncnc3[nH]ccc23)CC[C@@H]1C` to `COc1cccc2cc(-c3nc([C@H]4CC[C@H](C(=O)O)CC4)n4ncnc(N)c34)[nH]c12`, the cell viability falls from 91.6% to 27.5%.

Compared with `CC(=O)Nc1ccc(C(=O)Nc2ccccc2N)cc1` [CI994 (Tacedinaline)], `Cc1ccccc1C(=O)Nc1ccc(C(=O)N2CCCC(N(C)C)c3ccccc32)cc1` (centres undefined) [Mozavaptan] is higher in cell viability: 30% for the first, 97.1% for the second.

Going from `N#Cc1c(NC(=O)c2cccc3ccccc23)sc2c1CCCC2` [JNK inhibitor IX] to `O=C(Oc1cccc(F)c1OC(=O)c1cccc(O)c1)c1cccc(O)c1`, the cell viability rises from 12.3% to 82.4%.

Compared with `CNC(=O)c1cc(COc2nnc(Nc3ccc(Cl)cc3)c3ccoc23)ccn1` [Telatinib (BAY 57-9352)], `COCCNC(=O)Nc1ccc2nc(-c3cccs3)c(-c3cccs3)nc2c1` [ACSS2 inhibitor] is lower in cell viability: 99.5% for the first, 95.1% for the second.

Going from `Cn1c(N2CCCCS2(=O)=O)nc(C(=O)NCc2ccc(F)cc2)c(O)c1=O` to `O=C(O)[C@]1(Cc2cccc(Nc3nccs3)n2)CC[C@@H](Oc2cccc(Cl)c2F)CC1`, the cell viability falls from 102% to 24.8%.

First: CCC[C@@H]1C[C@@H](C(=O)N[C@@H]([C@H]2O[C@H](SC)[C@H](O)[C@@H](O)[C@H]2O)[C@H](C)Cl)N(C)C1 [Clindamycin HCl]
Second: C[C@H](CCC(=O)O)[C@H]1CC[C@H]2[C@@H]3[C@@H](O)C[C@@H]4C[C@H](O)CC[C@]4(C)[C@H]3CC[C@]12C [Ursodiol (Actigal Urso)]
The cell viability of the first is lower: 85.3% for the first, 99.7% for the second.

First: CC(C)=CCCC(C)(O)C1CCC2(C)C1C(O)CC1C3(C)CCC(O)C(C)(C)C3C(OC3OC(CO)C(O)C(O)C3OC3OC(C)C(O)C(O)C3O)CC12C [(20S)Ginsenoside Rg2]
Second: CC1(C)CC[C@]2(C(=O)O)CC[C@]3(C)C(=CC[C@@H]4[C@@]5(C)CC[C@H](O)[C@@](C)(CO)[C@@H]5CC[C@]43C)[C@@H]2C1 [Hederagenin]
The cell viability of the first is higher: 115% for the first, 107% for the second.

First: COC1C(O)C(O)C(O)C(O)C1O (centres undefined) [Sequoyitol]
Second: COc1cc(-c2oc3cc(O)cc(O)c3c(=O)c2O[C@@H]2O[C@H](CO[C@@H]3O[C@@H](C)[C@H](O)[C@@H](O)[C@H]3O)[C@@H](O)[C@H](O)[C@H]2O)ccc1O [Narcissoside]
The cell viability of the first is lower: 106% for the first, 109% for the second.

Compared with `CO[C@H]1C[C@H](O[C@H]2[C@H](C)O[C@@H](O[C@@H]3/C(C)=C/C[C@@H]4C[C@@H](C[C@]5(C=C[C@H](C)[C@@H](C6CCCCC6)O5)O4)OC(=O)[C@@H]4C=C(C)[C@@H](O)[C@H]5OC/C(=C\C=C\[C@@H]3C)[C@]54O)C[C@@H]2OC)O[C@@H](C)[C@@H]1O` [Doramectin], `C=C[C@]1(C)C[C@@H](OC(=O)CS[C@@H]2C[C@H]3CC[C@@H](C2)N3C)[C@]2(C)[C@H](C)CC[C@]3(CCC(=O)[C@H]32)[C@@H](C)[C@@H]1O` [Retapamulin] is higher in cell viability: 17.3% for the first, 84% for the second.

Compared with `C/C=C(\C)C(=O)OC1c2c(ccc3ccc(=O)oc23)OC(C)(C)C1OC(=O)/C(C)=C/C` (centres undefined) [Praeruptorin B], `CO[C@H]1C(=O)[C@]2(C)[C@@H](OC)C[C@H]3OC[C@@]3(OC(C)=O)[C@H]2[C@H](OC(=O)c2ccccc2)[C@]2(O)C[C@H](OC(=O)[C@H](O)[C@@H](NC(=O)OC(C)(C)C)c3ccccc3)C(C)=C1C2(C)C` [Cabazitaxel (Jevtana)] is lower in cell viability: 91.6% for the first, 16% for the second.

Compared with `COc1cc([C@@H]2Oc3cc([C@H]4Oc5cc(O)cc(O)c5C(=O)[C@@H]4O)ccc3O[C@H]2CO)ccc1O` [Silymarin (Silybin B)], `O=C(CCc1ccc(O)cc1)c1c(O)cc(O)cc1O` [Phloretin] is lower in cell viability: 114% for the first, 87.9% for the second.

Compared with `CCOC(=O)C1=C(COCCN)NC(C)=C(C(=O)OC)[C@@H]1c1ccccc1Cl` [Levamlodipine], `CCN(CC)CC(=O)Nc1c(C)cccc1C` [Lidocaine (Alphacaine)] is higher in cell viability: 39.7% for the first, 106% for the second.

Going from `C[C@@H](O)[C@H]1C(=O)N2C(C(=O)O)=C(S[C@@H]3CN[C@H](C(=O)N(C)C)C3)[C@H](C)[C@H]12` [Meropenem] to `COc1ccc(C[C@H](N)C(=O)N[C@H]2[C@@H](O)[C@H](n3cnc4c(N(C)C)ncnc43)O[C@@H]2CO)cc1` [Puromycin 2HCl], the cell viability falls from 101% to 0.49%.

First: CC(C)=CCC/C(C)=C/Cc1c(O)c(CC=C(C)C)c2c(c1O)C(=O)C1=C[C@@H]3C[C@H]4C(C)(C)O[C@@](C/C=C(/C)C(=O)O)(C3=O)[C@@]14O2 [Gambogenic acid]
Second: Cc1nc(Nc2n[nH]c3c2CN(C(=O)N[C@H](CN(C)C)c2ccccc2)C3(C)C)c2sccc2n1
The cell viability of the first is lower: 0.82% for the first, 10.7% for the second.

First: CCCCCCCCCCCCc1ccc(S(=O)(=O)Nc2nncs2)cc1
Second: NS(=O)(=O)c1cc2c(cc1Cl)N=CNS2(=O)=O [Chlorothiazide]
The cell viability of the first is higher: 111% for the first, 109% for the second.

Going from `C[C@]12CC[C@@H]3c4ccc(OC(=O)c5ccccc5)cc4CC[C@H]3[C@@H]1CC[C@@H]2O` [Estradiol Benzoate] to `CC(=O)Nc1cccc(-n2c(=O)n(C3CC3)c(=O)c3c(Nc4ccc(I)cc4F)n(C)c(=O)c(C)c32)c1`, the cell viability falls from 46.7% to 41.6%.

`Cc1cnc(C(=O)O)c[n+]1[O-]` [Acipimox] showed a cell viability of 104%.
